Bioassay records: PubChem, National Center for Advancing Translational Sciences (NCATS)
In the library only some 21% were active in any assay of this set; here they are far more common.
Cycloheximide cs = Cycloheximide Counterscreen for Small Molecule Inhibitors of Shiga Toxin. cell reporter, cycloheximide protein synthesis inhibition counterscreen. max response, %. 12% of 300,000 active; in the data active = max response mostly above about 13%, no sharp cut-off; inactive = mostly below about 14%; also: read at 38.3 µM for the half of the compounds with a filed dose; 0% is about no effect
SARS PLP yeast = qHTS of Yeast-based Assay for SARS-CoV PLP | S. cerevisiae expressing SARS-CoV PLpro, growth rescue | Potency, µM (doses to about 32.9 µM), for inactives: at the top dose activity, positive = growth rescue, most hits filed as activators | 0.19% of 330,000 active | AID 485353, 2010; also: potency is read from the fitted curve at half-maximal effect; 0% is about no effect; nearly all actives have a fitted effect of over 55% in size
NS1 function inh = qHTS Assay for Inhibitors of Influenza NS1 Protein Function; Potency, µM (titrated, usually from 46.1 µM), inactives show top-dose activity, positive = more growth; 0.4% of 270,000 active; AID 2326, 2010; also: potency is read from the fitted curve at half-maximal effect; actives are rising curves; nearly all actives have a fitted effect of over 50% in size
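In this qHTS, NS1 from influenza A is expressed in budding yeast, where it slows growth. Cells are switched from glucose to 2% galactose medium (pH 6.0, -URA), treated with compound, and growth recovery is read at OD600.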
Pf growth 96h = Primary qHTS for delayed death inhibitors of the malarial parasite plastid, 96 hour incubation. P. falciparum luciferase reporter growth, 96 h. Potency, µM (top dose mostly 28.7 µM), for inactives: at the highest dose activity change, negative = inhibition, usual class: inhibitors. 6.9% of 320,000 active. AID 504834, 2011; active = well fitted inhibition curve with a large enough effect; inconclusive = small, poorly fitted or top-dose-only effect, or another doubt; inactive = no such curve, though single readings can be large or run the other way; also: potency is read from the fitted curve at half-maximal effect; % is scaled to controls: 0 for no effect and ±100 for the full control effect
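Two parasite generations (96 h, 37 C, 5% CO2) of compound exposure in infected erythrocytes (0.05% parasitemia, 2% hematocrit). Luciferase-reporter P. falciparum; decreased luminescence indicates inhibited growth, aimed at apicoplast-acting delayed death.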
Pf growth 48h = Primary qHTS for delayed death inhibitors of the malarial parasite plastid, 48 hour incubation. P. falciparum luciferase growth in erythrocytes, 48 h. Potency, µM (top dose mostly 28.7 µM), for inactives: at the top dose activity change, negative = inhibition, actives largely listed as inhibitors. 5.9% of 310,000 active; active = well fitted inhibition curve with a large enough effect; inconclusive = small, poorly fitted or top-dose-only effect, or another doubt; inactive = no such curve, though single readings can be large or run the other way; also: potency is read from the fitted curve at half-maximal effect; % is scaled to controls: 0 for no effect and ±100 for the full control effect
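In quantitative HTS format, infected erythrocytes bearing luciferase-reporter parasites were treated for a single generation at 37 C. Luminescence after adding detection reagent served as the growth measure.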
Shiga toxin inh = A qHTS for Small Molecule Inhibitors of Shiga Toxin. Vero cells, Shiga toxin protein synthesis inhibition reporter. inhibition, % at 38.7 µM. 9.2% of 290,000 active; in the data active = inhibition mostly above about 28%, no sharp cut-off; inactive = mostly below about 43%; also: 0% is about no effect
* marks the source's active call; other numbers are inactive results; ? = inconclusive; / = no result given; [ ] = remark or other dose. Unless noted, calls follow the shape of the full dose curve.

SMILES	Cycloheximide cs	SARS PLP yeast	NS1 function inh	Pf growth 96h	Pf growth 48h	Shiga toxin inh
CC(C)n1c(SCc2ccc(Cl)cc2)nc2c1c(=O)[nH]c(=O)n2C	1	6%	1%	12µM*	/	-12
O=C(Cn1c(=O)n(Cc2ccco2)c(=O)c2cc(Cl)ccc21)NCC1CCCO1 (centres undefined)	-2	-2%	1%	72%	10%	13
N/C(=N\OC(=O)Oc1ccccc1)c1ccc(Cl)cc1	-3	-1%	11%	0%	/	-13
COC(=O)c1ccc(/C=C/C(=O)OCC(=O)c2ccc[nH]2)cc1	/	-4%	/	/	/	/
Cc1ccc([N+](=O)[O-])c(OCCCN2C(=O)NC(C)(C)C2=O)c1	19*	1%	11%	-5%	11%	57
Cc1ccc(OCc2cc(C(=O)N(C)Cc3cnn(-c4ccccc4C)c3)no2)cn1	20*	-4%	-35%	?	7%	35
Cc1ccc(OCC(=O)NC2CCCCCC2)cc1C	25*	0%	-37%	10µM*	30%	42
CCOC(=O)C1CCN(S(=O)(=O)c2ccc(OC)c(C(=O)N3CCCCCC3)c2)CC1	-2	2%	-16%	-5%	-4%	-2
CCc1cc2c(=O)c(-c3nc4ccccc4[nH]3)coc2c(CN2CCCCC2)c1O	27*	0%	0%	6%	-16%	35
COc1ccc(C2=C(c3ccc([N+](=O)[O-])cc3)C(=O)OC2)cc1	-2	1%	-2%	?	-19%	-13
CSc1ccccc1NC(=O)Nc1cccc(Cl)c1Cl	10*	0%	-4%	36%	/	-6
COc1ccc(C(=O)COC(=O)c2ccc3c(c2)OCCO3)c(OC)c1	/	1%	/	47%	36%	/
CN(c1nc2nonc2nc1NC1CC1)C1CCOC1 (centres undefined)	-2	-2%	-3%	23%	?	-5
COc1ccc(S(=O)(=O)N[C@@H](Cc2ccccc2)C(=O)N2CC[C@@]3(O)CCCC[C@H]3C2)cc1	-5	-3%	-13%	/	-21%	4
CCCOc1ccc(C(=O)Nc2cc(S(=O)(=O)N3CCOCC3)ccc2N2CCOCC2)cc1	/	0%	/	?	12µM*	/
CCN(CC)S(=O)(=O)c1ccc(N2CCN(c3cccc(OC)c3)CC2)c([N+](=O)[O-])c1	-2	-8%	0%	9.3µM*	?	-4
CCn1c(NCc2ccccn2)nc2ccccc21	21*	-26%	-3%	?	?	21
O=C(CCNC(=O)c1ccc(Cl)cc1)Nc1ccc(F)cc1F	-1	-9%	-7%	10%	0%	4
Oc1ccccc1/C=N/Nc1nn[nH]n1	-3	0%	5%	-23%	4%	15
Cc1cccc(NC(=O)c2cccc(C(=O)Nc3cccc(C)c3)c2)c1	-4	5%	-3%	-6%	-2%	-2
CC(C)OCCCNc1ncnc2c1[nH]c1ccccc12	16*	-3%	-23%	?	5.9µM*	13
CC(=O)N/C(=N/c1nc(C)cc(C)n1)Nc1cccc(C)c1C	-4	7%	-2%	-12%	/	14
CC1Cc2cc(S(=O)(=O)N3CCC(C(=O)N(C)Cc4ccccc4)CC3)ccc2N1C(=O)C1CC1 (centres undefined)	15	-6%	0%	10µM*	13µM*	-4
Brc1ccc(-c2ccc(/C=N/Nc3nc4ccccc4[nH]3)o2)cc1	49*	-106%	?	13µM*	0.41µM*	78*
COc1cccc(CN(CC2CCCO2)C(=O)c2cc3ccccc3oc2=O)c1 (centres undefined)	44*	0%	-2%	-2%	-7%	77*
SMILES	Cycloheximide cs	SARS PLP yeast	NS1 function inh	Pf growth 96h	Pf growth 48h	Shiga toxin inh
CCCCNC(=O)NNC(=O)c1ccoc1C	53*	3%	2%	?	?	62*
O=C(Nc1ccc(Br)cc1)c1ccc2ncsc2c1	50*	0%	-12%	244%	198%	89*
CCOC(=O)c1c(NC(=O)COC(=O)c2cnccn2)sc(C)c1C	/	1%	/	/	/	/
COc1ccc(CCN2CC(C(=O)Nc3cc(S(C)(=O)=O)ccc3Cl)CC2=O)cc1OC (centres undefined)	/	-4%	/	6%	4%	/
C1CCCC(N2CCNCC2)CC1	-3	10%	5%	2.9µM*	16%	14
CNc1cnn(-c2ccc(C)cc2)c(=O)c1Cl	40*	?	1%	190%	241%	81*
CCC/C(=N\NC(=O)CNC(=O)/C=C/c1ccco1)c1ccccc1	13*	4%	15%	37%	10%	-112
COc1ccc(NC(=O)CC(NCc2ccccn2)C(=O)O)cc1 (centres undefined)	2	0%	3%	-14%	9%	7
CN(Cc1ccc2c(c1)OCCO2)C(=O)CSc1ncnc2sccc12	/	-11%	/	/	/	/
CC(=O)Nc1ccc(NC(=O)COC(=O)C2CCCCC2)cc1	/	-1%	/	/	/	/
COc1ccc(NC(=O)Cn2ccc(C(F)(F)F)n2)cc1S(=O)(=O)N1CCOCC1	/	3%	/	/	/	/
Cc1ccc(-n2nc3ccc(NC(=O)C(C)C)cc3n2)cc1	54*	-1%	-1%	4%	107%	119*
Cc1cccc(NC(=O)CCSc2nncn2C)c1	-2	-14%	7%	5%	33%	15
CCOC(=O)N1CCC(NC(=O)Cn2ncc3c4ccccc4n(C)c3c2=O)CC1	22*	2%	18%	1%	71%	34*
Cc1cc(C)nc(SCc2csc(N)n2)n1	28*	5%	0%	-61%	45%	64
Oc1ccc(Cl)cc1CNc1cccc2cccnc12	-1	-13%	-118%	147%	?	-1
Cc1cccc(C)c1NC(=O)CNC(=O)c1ccc(S(=O)(=O)NCc2ccco2)cc1	/	-2%	/	-30%	-12%	/
Oc1cccc2ccc(SSc3ccc4cccc(O)c4n3)nc12	/	/	-41%	/	/	/
CC(NC(=O)C(NC(=O)C1CCCN1C(=O)OC(C)(C)C)C(C)C)C(N)=O (centres undefined)	-2	-1%	4%	25%	-12%	-1
COc1cc(CN2CCN(C(c3ccccc3)c3ccccc3)CC2)cc(OC)c1OC	-1	4%	-15%	4.7µM*	?	-1
CC1CC(NC(=O)c2cc3c(=O)n4ccccc4nc3n2C)CC(C)(C)C1 (centres undefined)	-3	10%	-11%	0%	12µM*	-2
CCOc1cc(S(=O)(=O)n2ccnc2)ccc1Cl	0	0%	4%	3%	20%	4
CCOC(=O)CCCCC(=O)c1[nH]c(=O)[nH]c1CSc1nnc2c3ccccc3n(C(C)C)c2n1	4	?	15%	?	?	-12
COc1cc(C2c3c(oc4ccccc4c3=O)C(=O)N2c2ccc(C)cn2)ccc1O (centres undefined)	8	15%	-45%	15µM*	9%	13
CCOc1ccc2nc(NC(=O)CSc3nc(-c4ccccc4)c(C#N)c(=O)[nH]3)sc2c1	41*	0%	/	26%	188%	39*
